According to PubChem BioAssay (EPA / NIEHS):
Records with an inconclusive call do not appear. The source made the active and inactive calls. Rule for the calls: active = hit-call score of the fitted dose curve at least 0.9, where 1 is the maximum; inconclusive = response in the unintended direction; inactive = score below 0.9.

Biological target: human Peroxisome Proliferator-activated Receptor delta (PPARd), PPARD (gene 5467) (UniProt Q03181)
Assay: ATG_PPARd_TRANS: Attagene TRANS-FACTORIAL HepG2 Assay for human Peroxisome Proliferator-activated Receptor delta (PPARd) (AID 2283002)
Outline: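 Measured quantity: GAL4-UAS reporter transcript induction in HepG2 after 24 h chemical dosing, with NR-Gal4 chimeras supplied by transient transfection. Detection by RT-PCR and capillary electrophoresis; upward fit against DMSO.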

Sequence of human Peroxisome Proliferator-activated Receptor delta (PPARd), PPARD (gene 5467) (Q03181 whole entry, looked up): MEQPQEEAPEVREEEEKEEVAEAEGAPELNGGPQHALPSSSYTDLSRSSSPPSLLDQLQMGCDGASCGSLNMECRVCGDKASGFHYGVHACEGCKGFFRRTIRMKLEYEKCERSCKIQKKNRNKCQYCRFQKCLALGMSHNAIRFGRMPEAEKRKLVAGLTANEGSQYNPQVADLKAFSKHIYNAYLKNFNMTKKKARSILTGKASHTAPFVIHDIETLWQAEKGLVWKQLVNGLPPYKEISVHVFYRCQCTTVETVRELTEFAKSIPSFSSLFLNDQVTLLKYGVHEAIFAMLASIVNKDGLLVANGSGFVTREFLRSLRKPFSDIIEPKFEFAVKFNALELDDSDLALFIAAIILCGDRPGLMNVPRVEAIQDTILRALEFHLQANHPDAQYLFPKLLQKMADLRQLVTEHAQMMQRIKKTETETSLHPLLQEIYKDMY

outcome, inactive:
CCOc1ccc(N=Nc2ccc(C=Cc3ccc(N=Nc4ccc(OCC)cc4)cc3S(=O)(=O)O)c(S(=O)(=O)O)c2)cc1
NC1CCCCC1N (stereo not drawn)
CC(C)Nc1nc(N)nc(Cl)n1
CCOC(=O)CN
C=COCCOCCOC=C
CCC(Cl)C(Cl)C(Cl)CC(Cl)C(Cl)C(C)Cl (stereo not drawn)
Oc1ccc2cc(SSc3ccc4cc(O)ccc4c3)ccc2c1
CCCOC(=O)c1c(Cl)c(Cl)c(Cl)c(Cl)c1C(=O)OCCC
C=CCOC(=O)CCCCCC
CCCCCCC(C)Nc1ccc(Nc2ccccc2)cc1 (stereo not drawn)

Biological target: human Retinoic Acid Receptor beta (RARb), RARB (gene 5915) (UniProt P10826)
Assay: ATG_RARb_TRANS: Attagene TRANS-FACTORIAL HepG2 Assay for human Retinoic Acid Receptor beta (AID 2283004)
Outline: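 Transient transfection of HepG2 with multiple reporter units → chemical dosing, 24 h → total RNA isolation → RT with oligo(dT) → reporter-specific PCR, 6-FAM primer extension, HpaI digest → capillary electrophoresis. Positive direction vs DMSO control.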

Sequence of human Retinoic Acid Receptor beta (RARb), RARB (gene 5915) (P10826 whole entry, looked up): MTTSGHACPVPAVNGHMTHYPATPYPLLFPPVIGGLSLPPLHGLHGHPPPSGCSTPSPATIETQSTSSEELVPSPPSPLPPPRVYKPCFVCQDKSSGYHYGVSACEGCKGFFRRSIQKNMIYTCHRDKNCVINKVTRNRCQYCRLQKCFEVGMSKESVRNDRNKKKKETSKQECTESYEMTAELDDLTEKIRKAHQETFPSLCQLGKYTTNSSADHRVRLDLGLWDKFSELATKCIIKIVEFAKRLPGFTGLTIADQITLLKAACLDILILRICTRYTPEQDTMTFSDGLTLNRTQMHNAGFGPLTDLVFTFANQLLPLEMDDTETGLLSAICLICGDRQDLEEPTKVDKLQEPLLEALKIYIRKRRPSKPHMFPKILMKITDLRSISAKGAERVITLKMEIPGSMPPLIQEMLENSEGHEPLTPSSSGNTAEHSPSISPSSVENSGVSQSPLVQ

outcome, inactive:
ClC(c1ccccc1)(c1ccccc1)c1ccccc1
CCOc1ccc(N=Nc2ccc(C=Cc3ccc(N=Nc4ccc(OCC)cc4)cc3S(=O)(=O)O)c(S(=O)(=O)O)c2)cc1
CCOC(=O)CN
